# Source: PubChem BioAssay
# Calls of active or inactive are those of the source.
# How the values were obtained:
# [1] = A549 cell viability effects, profiling panel, calcein-AM fluorescence, 48 h, basal (AID 1162); settings: higher = more signal
# [2] = adipocyte viability effects, profiling panel, cell-based, 3T3-L1 adipocytes, calcein-AM fluorescence, 48 h, basal (AID 1163); settings: 3T3-L1 adipocytes viability, higher = more signal
# [3] = HepG2 cell viability effects, profiling panel, calcein-AM fluorescence, 48 h, basal (AID 1164); settings: higher = more signal
# [4] = MM1S cell viability effects, profiling panel, calcein-AM fluorescence, 48 h, basal (AID 1165); settings: higher = more signal;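 note: viability of MM1S multiple myeloma cells under basal unstimulated conditions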
# [5] = basal RPMI8226 viability, no added stimulus, profiling panel, cell-based, calcein-AM fluorescence, 48 h, PK04 Diversity Set (AID 1166); settings: RPMI8226 myeloma viability, higher = more signal;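 note: cells grown under basal conditions without added stimulus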
# [6] = basal HepG2 mitochondrial membrane potential changes, profiling panel, cell-based, JC-1 fluorescence, 24 h, 100 nL compound (AID 1167); settings: higher = more signal
# [7] = basal 3T3-L1 adipocyte mitochondrial potential changes, profiling panel, cell-based, JC-1 fluorescence, 3T3-L1 adipocytes, 24 h, 100 nL compound (AID 1168); settings: JC-1 mitochondrial fluorescence, higher = more signal, called active from +8 up or from −8 down
# [8] = basal RPMI8226 mitochondrial membrane potential changes, profiling panel, cell-based, JC-1 fluorescence, 24 h, 100 nL compound (AID 1169); settings: RPMI8226 myeloma, JC-1 mitochondrial potential fluorescence, higher = more signal
# [9] = basal MM1S mitochondrial membrane potential changes, profiling panel, cell-based, JC-1 fluorescence, 24 h, 100 nL compound (AID 1170); settings: higher = more signal
# [10] = A549 lung cancer cell viability effects, profiling panel, resazurin fluorescence, 24 h, PK04 Diversity Set (AID 1171); settings: higher = more signal, called active from +8 up or from −8 down
# Note: test concentration not given here.
Structure (SMILES),z-score [1],z-score [2],z-score [3],z-score [4],z-score [5],z-score [6],z-score [7],z-score [8],z-score [9],z-score [10]
N#Cc1ccc(NN2C(C(O)c3cc(C(F)(F)F)cc(C(F)(F)F)c3)C=CC3C(=O)N(c4ccccc4)C(=O)C32)cc1 (stereo not given),-0.676,-0.461,-1.22,-1.45,-3.8,-2.78,-0.189 (inactive),-0.754,0.0337,-0.557 (inactive)
O=C1CCCC2OC12C(O)CCc1ccccc1 (stereo not given),-0.202,-0.0344,-0.229,0.561,-0.908,0.287,0.279 (inactive),-0.278,0.353,-0.81 (inactive)
CC[C@@H](c1ccccc1)n1c(=O)n2n(c1=O)[C@H]1[C@H](O)[C@@H]3O[C@@H]3C(=NOCC(C)C)[C@H]1CC2,-0.342,0.245,-0.389,-0.288,0.44,-1.16,-1.67 (inactive),-0.0693,0.448,0.276 (inactive)
O=C(NN=C1C[C@@H](O)[C@@H](O)[C@@H]2[C@@H]3C(=O)N(c4cccc(Oc5ccccc5)c4)C(=O)[C@@H]3CC[C@H]12)OCc1ccccc1,-0.207,-0.205,-0.943,0.693,-0.363,0.559,-1.15 (inactive),0.0901,-0.0387,-0.103 (inactive)
COCCCNC(=O)[C@]1(CCC(=O)OC(C)(C)C)N=C(c2ccc(OCCCO)cc2)O[C@@H]1c1ccccc1N=[N+]=[N-],-0.771,0.463,-0.0574,-0.744,-0.387,1.75,3.61 (inactive),-0.69,-0.984,0.576 (inactive)
c1ccc(C2NCCc3c2[nH]c2ccccc32)cc1 (stereo not given),-0.479,0.381,-0.704,-0.402,-0.742,-2.18,-0.424 (inactive),0.0801,0.299,0.272 (inactive)
O=C1C[C@]2(c3ccc([N+](=O)[O-])cc3)C(=O)N(CCN3CCOCC3)c3cc(CO)ccc3[C@H]2N1CC12CC3CC(CC(C3)C1)C2,-0.677,0.15,-0.227,-0.208,-1.96,-0.141,0.0692 (inactive),-0.043,0.0356,0.723 (inactive)
O=C1O[C@@H](c2ccccc2)[C@@H](c2ccccc2)N2[C@@H](c3ccccc3OCCO)[C@]3(C(=O)Nc4ccc(C#CCCO)cc43)[C@@H](C(=O)O)[C@H]12,-0.622,1.78,-0.173,-1.43,-1.98,0.259,-0.881 (inactive),-0.231,-0.641,-0.0647 (inactive)
CCCC=C(CCC)[C@@H](NC(=O)c1ccc(-c2ccccc2)cc1)c1ccc(C(=O)OC)cc1,-1.34,-1.51,-0.166,-0.116,-1.62,-3.18,0.393 (inactive),-0.834,-1.29,0.747 (inactive)
O=C1[C@H]2[C@H]3[C@H](O)[C@H](O)CC(=NO[C@@H]4O[C@H](CO)[C@@H](O)[C@H](O)[C@H]4O)[C@@H]3CC[C@H]2C(=O)N1c1ccc(F)cc1F,-0.234,0.269,-0.87,0.506,-0.165,0.717,0.738 (inactive),-0.079,0.256,-0.126 (inactive)
O=C1O[C@@H](c2ccccc2)[C@@H](c2ccccc2)N2[C@@H](c3ccc(O)cc3)[C@]3(C(=O)Nc4ccccc43)[C@@H](C(=O)O)[C@H]12,-0.517,0.875,-0.308,-1.33,-1.03,-0.517,0.0106 (inactive),-0.934,-0.536,-0.0947 (inactive)
O=C(CS)NCCCCCNC(=O)[C@@H]1C[C@@H]2C(=O)N[C@@H](Cc3ccccc3)C(=O)N2[C@@H]1c1ccc(O)cc1,0.557,0.239,1.15,0.477,0.617,-0.0506,-0.325 (inactive),0.149,-0.625,-0.181 (inactive)
C[C@H](c1ccccc1)N1C(=O)[C@H]2[C@H]3[C@H](O)[C@H](O)CC(=O)[C@@H]3CC[C@H]2C1=O,-0.311,-0.0863,-0.254,-0.0752,0.299,0.032,-0.239 (inactive),-0.0521,0.25,-0.164 (inactive)
COC(=O)C1=CCC(c2cccc(Cl)c2)O1 (stereo not given),-0.787,-0.0098,-1.14,0.233,-0.783,-0.549,0.00619 (inactive),-0.757,-0.428,0.107 (inactive)
O=C1C[C@@H](O)[C@@H](O)[C@@H]2[C@@H]3C(=O)N(c4ccc(F)cc4F)C(=O)[C@@H]3CC[C@@H]12,-0.294,-0.0367,0.644,-0.701,-0.709,-0.56,-0.597 (inactive),-0.28,0.959,0.824 (inactive)
COc1ccc(O[C@H]2C=C[C@@H](c3ccccc3)O[C@@H]2COC(=O)CCC(C)=NOCC[C@@H]2C=C[C@H](OC(C)=O)[C@@H](COC(C)=O)O2)cc1,-0.284,-0.699,-0.1,-0.919,-0.112,-0.359,0.0763 (inactive),-0.55,-0.522,0.369 (inactive)
O=C1[C@H]2[C@H]3[C@H](O)[C@H](O)CC(=NOC[C@@H](O)COCc4ccco4)[C@H]3CC[C@H]2C(=O)N1c1cccc(Oc2ccccc2)c1,1.26,0.01,-0.463,0.511,0.977,0.526,0.994 (inactive),0.682,-1.2,0.26 (inactive)
CCN1C(=O)[C@H]2[C@H]3[C@H](O)[C@H](O)CC(=NO[C@@H]4O[C@H](CO)[C@@H](O)[C@H](O)[C@H]4O)[C@@H]3CC[C@H]2C1=O,1.05,0.462,0.484,-0.944,0.0072,-0.608,0.725 (inactive),0.14,-0.385,-0.859 (inactive)
Cc1cc2c(nc1C)CCCN2CC(O)CN1CCN(C)CC1 (stereo not given),0.306,0.411,-1.09,0.241,-0.342,-0.601,-0.625 (inactive),0.142,0.842,-0.726 (inactive)
COc1ccc(-c2ccc3c(n2)CCCN3CC(O)CN2CCCc3nc(C)c(C)cc32)cc1 (stereo not given),-0.389,-0.943,0.151,0.676,-0.158,1.58,-0.205 (inactive),-0.108,-0.975,-0.542 (inactive)
CC(C)(C)N1C(=O)[C@H]2[C@H]3[C@H](O)[C@H](O)CC(=NO[C@@H]4O[C@H](CO)[C@@H](O)[C@H](O)[C@H]4O)[C@@H]3CC[C@H]2C1=O,-0.504,0.346,0.302,-0.739,-0.666,-2.11,-0.404 (inactive),-0.018,-1.03,-0.461 (inactive)
CCOC(=O)CCN1C(=O)[C@H]2[C@H]3[C@H](O)[C@H](O)CC(=NOC[C@@H](O)COCc4ccco4)[C@@H]3CC[C@H]2C1=O,0.14,0.171,-0.324,0.366,0.557,-0.906,-0.125 (inactive),-0.393,-0.49,-0.397 (inactive)
N#Cc1ccc(NN2C(C(O)c3cccc4ccccc34)C=CC3C(=O)N(c4ccccc4)C(=O)C32)cc1 (stereo not given),-0.762,-0.506,1.52,0.0966,0.224,-0.452,0.226 (inactive),-0.312,-0.0109,0.325 (inactive)
CCOC(=O)NN=C1C[C@@H](O)[C@@H](O)[C@@H]2[C@@H]3C(=O)N(CC)C(=O)[C@@H]3CC[C@@H]12,0.296,-0.538,0.322,0.0379,0.288,-0.495,-0.852 (inactive),-0.151,-0.662,0.45 (inactive)
O=C1[C@H]2[C@H]3[C@H](O)[C@H](O)CC(=NOCc4ccccc4)[C@H]3CC[C@H]2C(=O)N1c1cccc(Oc2ccccc2)c1,0.382,-0.921,-0.6,-0.641,0.907,-0.988,0.394 (inactive),0.341,-0.721,0.188 (inactive)
COC(=O)CC1OC1[C@H](C)[C@@H](OC)C(C)C (stereo not given in full),0.285,0.0498,1.66,-3.45,0.045,1.74,0.269 (inactive),0.666,-0.796,-0.292 (inactive)
CC(CCN1CCc2nc(-c3ccccc3)c(-c3ccccc3)cc2C1)=NO[C@@H](C)c1cn([C@H](CO)Cc2ccccc2)nn1,2.69,0.343,1.4,-0.352,-0.0077,1.87,-0.353 (inactive),0.555,0.41,-0.81 (inactive)
CCCC[C@@H]1C[C@H]1[C@@H](NS(=O)(=O)c1cccc2cccnc12)c1ccc(-c2ccccc2)cc1,-1.11,-1.08,-0.0369,0.252,0.0748,-1.13,-0.43 (inactive),-0.214,-1.49,0.239 (inactive)
